# Most compounds without a hit are left out; they make up all but 17% or so of the library.
# TGFb SMAD3 inh: inhibitors of TGF-b signaling. HepG2 CAGA-GFP TGF-b/SMAD3 reporter, GFP fluorescence, 18 h; TGF-beta stimulated, 500 pg/mL final. actives 1.2% (n = 410,000). AID 588855. Potency, µM (titrated, usually from 46.1 µM), inactives show top-dose activity, negative = inhibition, actives largely listed as inhibitors; note: % is set by controls: 0 for no effect and ±100 for the full control effect; nearly all actives have a fitted effect of over 65% in size
#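 HEPG2 CAGA-GFP reporter cells (1000/well, DMEM with 1% FBS) received compounds, then recombinant TGF-beta at 500 pg/mL final for 18 hours at 37 degrees C. Per-cell GFP summed per well was normalised to unstimulated and stimulated DMSO controls before curve fitting.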
# DT40 TDP1 no CPT: qHTS for Inhibitors of human tyrosyl-DNA phosphodiesterase 1 (TDP1): qHTS in cells in absence of CPT; DT40 Tdp1-/- hTDP1 cells, no CPT, ATP luminescence, 48 h; Potency, µM (series often up to 46.2 µM), for inactives: top-dose activity change, negative = growth inhibition, hits mostly inhibitors; actives 15% (n = 420,000); note: % is set by controls: 0 for no effect and ±100 for the full control effect; nearly all actives have a fitted effect of over 55% in size
#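 Chicken DT40 Tdp1-/- cells complemented with human TDP1, screened without camptothecin (DMSO vehicle only), 400 cells/well. Compounds pin-transferred, cells incubated at 37 °C for at least 48 hr. Growth read as ATP-dependent luminescence (CellTiter-Glo, 30 min at RT).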
# HepG2 viability: kills HepG2 cells in TGF-b inhibitor counter-screen. HepG2 CAGA-GFP viability, ATP luminescence, 18 h. Potency, µM (highest dose often 46.1 µM), for the others: at the highest dose activity change, negative = cytotoxicity, usual class: cytotoxic. actives 0.76% (n = 410,000). AID 588856
#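 HepG2 CAGA-GFP cells (1000/well, DMEM with 1% FBS) received compound, then TGF-beta at 500 pg/mL final, and were incubated 18 hours at 37 degrees C. Viability was read by CellTiter-Glo luminescence. Media-only wells were set as complete cell-killing and DMSO as no toxicity.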
# ATXN viability: viability counter-screen for ATXN expression inhibitors. actives 0.49% (n = 400,000). Potency, µM (series often up to 56.7 µM), actives largely listed as cytotoxic. AID 651635. S2 cells (HEK-293 line with an ATXN2-luciferase reporter) viability, CellTiter-Fluor protease fluorescence, 24 h; note: nearly all actives have a fitted effect of over 40% in size
# ATXN2 expr inh: reduces ATXN2 reporter expression in HEK-293 cells; Potency, µM (doses to about 57 µM), for inactives: top-dose activity change, negative = inhibition, hits mostly inhibitors; HEK-293 ATXN2-luciferase reporter, luminescence, 24 h; actives 0.72% (n = 360,000); note: % is set by controls: 0 for no effect and ±100 for the full control effect; nearly all actives have a fitted effect of over 55% in size
#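 ATXN2-luciferase reporter cells (luciferase flanked by upstream and downstream ATXN2 gene portions) were treated 24 h at 37 °C with compounds at up to 57 uM. SteadyGlo luminescence gave expression; GF-AFC fluorescence gave viability.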
# DT40 TDP1 CPT: growth inhibition of DT40 Tdp1-/-;hTDP1 cells with camptothecin (screen for TDP1 inhibitors); actives 12% (n = 420,000); AID 686979; chicken DT40 Tdp1-/-;hTDP1 cells + 20 nM CPT, ATP luminescence, 48 h; Potency, µM (series often up to 46.2 µM), without a hit: at the highest dose activity change, negative = growth inhibition, hits mostly inhibitors; note: % is set by controls: 0 for no effect and ±100 for the full control effect; nearly all actives have a fitted effect of over 55% in size
#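 Chicken DT40 Tdp1-/- cells complemented with human TDP1, 400 cells/well, exposed to compounds plus 20 nM camptothecin for at least 48 h at 37 C; viability read as ATP content by CellTiter-Glo luminescence.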
# * hit, by the source's call; i = inactive; ? = inconclusive; nt = not tested or not shown; ! = not confirmed by another sample; [ ] = another dose, or the depositor's remark. Calls come from the whole dose curve; as a rule, active = well fitted curve in the direction sought with a large enough effect; inconclusive = small, poorly fitted or top-dose-only effect, or another doubt; inactive = no such curve, though single readings can be large; an effect the other way counts as inactive or inconclusive. Potency is the fitted concentration of half-maximal effect.
SMILES,TGFb SMAD3 inh,DT40 TDP1 no CPT,HepG2 viability,ATXN viability,ATXN2 expr inh,DT40 TDP1 CPT
Cc1ccc(NC(=O)COc2ccccc2C=O)cc1Cl,18.3%,-27.6%,15.0%,i,79.4%,5.2%
Cc1sc2nc(C3CC3)nc(SCC(=O)N3c4ccccc4CC3C)c2c1C (stereo not given),10.6%,20.6µM*,-20.8%,i,-21.6%,16.4µM*
O=C(Nc1cc([N+](=O)[O-])ccc1Cl)c1ccc2c(c1)OCO2,-15.2%,-11.8%,-0.2%,i,nt,14.2%
Cc1cccc(NC(=O)CCc2c(C)nc3nc(CNC(=O)c4cccc(F)c4)nn3c2C)c1,?,-26.6%,-31.8%,?,-22.4%,-14.5%
COCCCNC(=O)C1CCCN(c2ncnc3onc(C)c23)C1 (stereo not given),-17.1%,?,-2.2%,i,-8.2%,18.4µM*
CCCCc1ccc(NC(=O)c2ccc(=O)n(Cc3cccc(C)c3)c2)cc1,?,18.4µM*,-23.9%,?,?,?
Cc1cc2nc(-c3ccc(C#N)cc3)c(Cc3cccc(F)c3)n2c(C)c1Br,?,14.6µM*,-13.5%,i,?,18.4µM*
CC(C)[N+]1(C)[C@@H]2CC[C@H]1CC(OC(=O)[C@@H](CO)c1ccccc1)C2 (stereo not given in full),nt,0.2%,nt,i,nt,4.7%
CCn1c(N2CCN(C(=O)c3ccco3)CC2)nc2ccccc21,10.0%,-2.9%,-0.9%,i,-6.2%,1.3%
O=C(CC1C=CCC1)Nc1ccccc1 (stereo not given),-2.0%,-2.7%,3.0%,i,19.0%,13.4%
O=C(CNc1ccc(C(F)(F)F)cc1)Nc1cccc(S(=O)(=O)N2CCCC2)c1,-18.3%,?,0.6%,i,-36.2%,-25.5%
CSc1ccc(NC(=O)C2(C)CCN2C(=O)C2(c3ccccc3)CC2)cc1 (stereo not given),?,?,-47.0%,i,-17.4%,18.4µM*
Cc1ccc2c(CC(=O)NCC(C)(C)N3CCOCC3)coc2c1,-17.7%,-3.6%,-30.8%,i,11.7%,-2.2%
COc1ccccc1NC(=O)Cn1c(=O)c(CNc2ccc(C)cc2)cc2cc3c(cc21)OCCO3,-0.1%,nt,-1.7%,i,16.2%,nt
C#CCNC(=O)C[C@@H]1C[C@@]2(C(=O)OCC)CCCC=C2N(Cc2ccc3c(c2)OCO3)C1=O,nt,-26.7%,nt,i,2.0%,-15.0%
Cc1ccc(NC(=O)C2Cc3ccccc3CN2C(=O)c2ccco2)cc1S(=O)(=O)N(C)C (stereo not given),-18.9%,-11.8%,3.1%,i,66.0%,-26.7%
COc1ccccc1C(=O)Nc1ccc2c(c1)nc(CN1CCCCC1)n2C,5.9%,23.1µM*!,2.6%,i,4.5%,?
CCC(C(=O)N1CCN(c2cc(Cl)ccc2C)CC1)n1nc(C)c2sc3ccccc3c2c1=O (stereo not given),28.1%,-16.5%,-1.8%,nt,nt,-2.8%
COc1ccc(-c2nnc(SCC(=O)Nc3ccc(C(C)=O)cc3)nc2-c2ccc(OC)cc2)cc1,15.0%,10.3µM*,9.2%,nt,nt,11.6µM*
Cc1cc2nc(-c3ccccc3)c(Cc3cccc(F)c3)n2c(C)c1Br,?,16.4µM*,-9.7%,?,13.7%,?
CC(=O)N(Cc1ccc2c(c1)OCO2)Cc1cc2ccc(C)cc2nc1-c1cccc(C)c1,nt,0.461µM*,nt,i,nt,?
CN1CCc2c(sc(NC(=O)c3cc(Cl)sc3Cl)c2C(N)=O)C1,-25.6%,20.6µM*,-58.9%,i,-8.8%,?
CCNC(=O)c1c(NC(=O)Cc2coc3cc(C)ccc23)sc2c1CCCC2,28.5%,18.4µM*,4.3%,i,-8.2%,11.6µM*
COc1ccc(CNc2ccnc(-c3ccccc3OC)n2)c(OC)c1,nt,23.1µM*,nt,nt,nt,13µM*
COc1ccc(-c2ccnc(SCC(=O)Nc3ccccn3)n2)cc1,-13.3%,18.4µM*,-3.0%,i,0.7%,?
SMILES,TGFb SMAD3 inh,DT40 TDP1 no CPT,HepG2 viability,ATXN viability,ATXN2 expr inh,DT40 TDP1 CPT
COCC(C)NC(=O)c1ccc2nc(-c3ccccc3)c(-c3ccccc3)nc2c1 (stereo not given),0.8%,20.6µM*,-11.2%,i,1.2%,?
O=C(CN1CCOCC1)NNc1c2ccccc2nc2ccccc12,-0.1%,-29.5%,1.1%,i,-0.9%,9.4%
CCCCNC(=O)Nc1ccc2c(c1)N(C)C(=O)c1ccccc1S2,?,16.4µM*,-31.0%,i,0.1%,?
CSc1nnc(-c2sc3cc(Cl)ccc3c2Cl)n1C,1.2%,25.9µM*,0.6%,i,2.5%,?
N/C(=N\c1nc2ccccc2o1)NC(=O)c1ccccc1Br,20.5%,16.4µM*,1.8%,i,36.4%,?
O=C(Nc1ccc2c(c1)CCCN2C(=O)c1cccs1)c1ccccc1C(F)(F)F,0.0%,23.1µM*,-24.2%,?,12.7%,?
CC(=O)N1CCN(C(=O)CC2OC(=O)c3ccccc32)CC1 (stereo not given),?,11.6µM*,1.4%,i,2.3%,8.2µM*
Cc1ccc(Nc2nc(N)c3ccccc3n2)cc1C,?,23.1µM*,-96.3%,i,nt,14.6µM*
CCN(CCN(C)C)C(=O)Cn1ncc2c([nH]c3ccc(C)cc32)c1=O,0.7%,-19.7%,-11.4%,i,-14.2%,-0.1%
COc1ccc(C(=O)N/C(=C\c2ccc(SC)cc2)C(=O)NCCCn2ccnc2)cc1OC,1.0%,-18.4%,-0.7%,i,-1.9%,-23.9%
COCCCNCCCOc1ccc(Cl)cc1Br,0.6%,?,-36.3%,nt,nt,25.9µM*
CC(C)c1nc2cccnc2n1C1CCN(C(=O)Cn2cccn2)CC1,nt,-0.6%,nt,i,nt,-7.4%[9.04 µM]
COc1ccc(Br)c(Cn2c(C)c(C(=O)NCc3ccc(F)cc3)sc2=O)c1,-28.3%,?,3.0%,i,-20.3%,?
COc1ccccc1OCC(=O)NNc1c2ccccc2nc2ccccc12,?,18.4µM*,-46.2%,?,nt,?
CCOc1ccc(NC(=O)CSC2=Nc3ccccc3C3=NC(CC(=O)NCc4ccco4)C(=O)N23)cc1 (stereo not given),34.5%,23.1µM*,-21.9%,nt,nt,14.6µM*
Cc1cc(N/N=C/c2ccccc2F)nc(NCc2ccccc2)n1,-18.2%,11.6µM*,-18.2%,i,-7.1%,?
O=C1c2[nH]nc(-c3ccccc3O)c2C(c2cccc(OCc3ccccc3)c2)N1CCCO (stereo not given),10µM*,?,-101.6%,nt,nt,?

# Screens deposited in PubChem BioAssay by National Center for Advancing Translational Sciences (NCATS).
